Assay results published in the supplement of paper PMC12067926.
Unmarked numbers belong to inactive results.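 Rule for the calls: active = growth AUC significantly below the DMSO wells by Dunnett test; inactive = the rest.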

These molecules were tested on Carnobacterium 1 (Carnobacterium gallinarum) (assay: relative growth (AUC of 72 h growth curve relative to DMSO control, dAUC) (ratio); higher = more growth (less inhibition), active = hit call of the paper). Conditions: 20 µM.
Procedure: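 Environmental bacterial isolates (Iceland stream sediment and Silwood Park soil) and whole stream-sediment communities were grown in LB from a 1:100 dilution with each pesticide at 20 µM (1% DMSO). A600 was read hourly for 72 h and the area under a spline-fitted growth curve (AUC) was computed. dAUC is the mean AUC of 3 biological replicates divided by the mean AUC of the DMSO controls. Significance was tested by Dunnett's test against the DMSO control.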

SMILES | relative growth
CCc1cnc(C2=NC(C)(C(C)C)C(=O)N2)c(C(=O)O)c1 (stereo not given) | 1.06
CCC(=O)Nc1ccc(Cl)c(Cl)c1 | 0.897
CCc1nn(C)c(C(=O)NCc2ccc(Oc3ccc(C)cc3)cc2)c1Cl | 1.19
CSc1nnc(C(C)(C)C)c(=O)n1N | 1.38
O=C(Nc1ccc(F)cc1F)c1cccnc1Oc1cccc(C(F)(F)F)c1 | 1.1
CNC(=O)c1cc(C#N)cc(C)c1NC(=O)c1cc(Br)nn1-c1ncccc1Cl | 0.896
Cc1cc(C2CC2)nc(Nc2ccccc2)n1 | 0.909
C#CCN1C(=O)COc2cc(F)c(N3C(=O)C4=C(CCCC4)C3=O)cc21 | 0.92
COC(=O)Nc1nc2ccccc2[nH]1 | 1.1
CCOCn1c(-c2ccc(Cl)cc2)c(C#N)c(Br)c1C(F)(F)F | 1.16
Cc1ccc(/N=C/N(C)/C=N/c2ccc(C)cc2C)c(C)c1 | 1.24
CCCCN(CCCC)SN(C)C(=O)Oc1cccc2c1OC(C)(C)C2 | 1.51
COc1ncc(F)c2nc(S(=O)(=O)Nc3c(F)cccc3F)nn12 | 1.1
CC(COc1ccc(Oc2ccccc2)cc1)Oc1ccccn1 (stereo not given) | 1.38
CSc1nc(NC(C)C)nc(NC(C)C)n1 | 0.71
O=C1C2(Cl)C3(Cl)C4(Cl)C(Cl)(Cl)C5(Cl)C3(Cl)C1(Cl)C5(Cl)C24Cl (stereo not given) | 0.621
CCOc1cc(Oc2ccc(C(F)(F)F)cc2Cl)ccc1[N+](=O)[O-] | 0.874
CCCSP(=O)(OCC)Oc1ccc(Br)cc1Cl (stereo not given) | 0.842
COC(=O)c1ccccc1S(=O)(=O)NC(=O)Nc1nc(C)nc(OC)n1 | 1.2
CC[C@H](C)[C@H]1O[C@]2(C=C[C@@H]1C)C[C@@H]1C[C@@H](C/C=C(\C)[C@@H](O[C@H]3C[C@H](OC)[C@@H](O[C@H]4C[C@H](OC)[C@@H](O)[C@H](C)O4)[C@H](C)O3)[C@@H](C)/C=C/C=C3\CO[C@@H]4[C@H](O)C(C)=C[C@@H](C(=O)O1)[C@]34O)O2.CO[C@H]1C[C@H](O[C@H]2[C@H](C)O[C@@H](O[C@@H]3/C(C)=C/C[C@@H]4C[C@@H](C[C@]5(C=C[C@H](C)[C@@H](C(C)C)O5)O4)OC(=O)[C@@H]4C=C(C)[C@@H](O)[C@H]5OC/C(=C\C=C\[C@@H]3C)[C@]54O)C[C@@H]2OC)O[C@@H](C)[C@@H]1O | 0.726

SMILES | relative growth
O=C1C2CC=CCC2C(=O)N1SC(Cl)(Cl)Cl (stereo not given) | 1.19
CNC(=O)c1cc(Cl)cc(C)c1NC(=O)c1cc(Br)nn1-c1ncccc1Cl | 1.24
CC1(C)[C@H](C(=O)O[C@H](C#N)c2cccc(Oc3ccccc3)c2)[C@@H]1C=C(Br)Br | 1.47
COc1ccc(-c2ccccc2)cc1NNC(=O)OC(C)C | 0.828
CNC(=O)Oc1cccc2ccccc12 | 1.1
CCCN(CCOc1c(Cl)cc(Cl)cc1Cl)C(=O)n1ccnc1 | 1.08
Cc1nc(N(C)C)nc(OC(=O)N(C)C)c1C | 0.883
CCNC(=O)NC(=O)/C(C#N)=N/OC | 0.965
N#CC(CCc1ccc(Cl)cc1)(Cn1cncn1)c1ccccc1 (stereo not given) | 0.805
Fc1ccc(Oc2ccnc3cc(Cl)cc(Cl)c23)cc1 | 1.13
CS(=O)(=O)c1ccc(C(=O)C2C(=O)CCCC2=O)c([N+](=O)[O-])c1 | 1.44
CNC(=O)CSP(=S)(OC)OC | 0.894
O=C(O)COc1ccc(Cl)cc1Cl | 1.06
CC1=NNC(=O)N(/N=C/c2cccnc2)C1 | 1.3
CCCC(Cn1cncn1)c1ccc(Cl)cc1Cl (stereo not given) | 1.13
CC1(C(=O)Nc2ccc(O)c(Cl)c2Cl)CCCCC1 | 0.935
CN1COCN(Cc2cnc(Cl)s2)/C1=N\[N+](=O)[O-] | 1.12
O=C1c2ccccc2C(=O)N1SC(Cl)(Cl)Cl | 1.03
CC(C)OC(=O)Nc1cccc(Cl)c1 | 1.5
Oc1ccc(Cl)cc1Cc1cc(Cl)ccc1O | 0.00911 (active)
